Source: PubChem (National Center for Advancing Translational Sciences (NCATS))
Sampled rows, rich in hits. Any-hit rate of the full collection: about 6%.
D3 antag – blocks the human D3 dopamine receptor. AID 652054. P35462. 360,000 compounds, 2.5% hits. max response, negative = inhibition, %. D3R cells, DiscoveRx beta-arrestin luminescence, antagonist mode; hits give low values; in the data active = max response below about -50%; inconclusive = no clear call, values can overlap the other calls
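Cells plated overnight at 1500 cells/well, then exposed to library compounds with dopamine controls for 90 minutes at 37 degrees C. DiscoveRx reagent added for 30–60 minutes at room temperature; luminescence read, quantitative HTS format.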
D1 ag – agonists of human D1 dopamine receptor | HEK293 T-REx D1 cells, calcium flux, agonist mode | activation, % at 2 µM | 360,000 compounds, 1% hits | AID 504660; in the data active = activation above about 30%
Target sequence (P21728 whole entry, looked up): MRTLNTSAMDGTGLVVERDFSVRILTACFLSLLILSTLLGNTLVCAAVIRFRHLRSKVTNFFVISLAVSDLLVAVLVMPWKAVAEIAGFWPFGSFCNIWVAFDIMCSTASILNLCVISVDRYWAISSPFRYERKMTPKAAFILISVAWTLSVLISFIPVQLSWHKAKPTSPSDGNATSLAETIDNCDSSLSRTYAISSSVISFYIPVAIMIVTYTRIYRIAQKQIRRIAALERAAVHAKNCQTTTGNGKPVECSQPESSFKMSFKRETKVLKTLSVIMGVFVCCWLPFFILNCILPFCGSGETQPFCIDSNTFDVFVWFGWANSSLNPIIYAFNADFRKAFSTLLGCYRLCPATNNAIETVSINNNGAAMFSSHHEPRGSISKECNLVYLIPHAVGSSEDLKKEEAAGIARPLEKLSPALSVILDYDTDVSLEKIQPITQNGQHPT
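Agonism was scored from calcium flux recorded over 180 s (1 read/s) after pintool compound addition, following a 10-cycle baseline. Cells were inducible force-coupled HEK293 TREx D1, plated overnight at 30 C and loaded with no-wash calcium dye.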
DRD3 agonist – D3 dopamine receptor (human) agonism. P35462. D3R DiscoveRx beta-arrestin cells, luminescence, 90 min. max activation, %. 410,000 compounds, 0.58% hits; in the data active = max activation above about 30%
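Cells at 1500/well, incubated overnight, then treated with pinned compounds (dopamine as control) for 90 min at 37 degrees C. DiscoveRx reagent added for 30 - 60 minutes at room temperature; luminescence read.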
D1 antagonist – human D1 dopamine receptor antagonism; P21728; HEK293 TREx D1 cells, calcium flux, dopamine EC80; hits give low values; activity change, negative = inhibition, % at 10 µM; 360,000 compounds, 3.2% hits; AID 504652; in the data active = activity change below about -30%
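Compound effects on dopamine-evoked calcium signalling were measured in tetracycline-induced HEK293 Trex D1 cells. Dopamine at EC80 followed a 180 s compound pre-read, and fluorescence was tracked kinetically for 180 s more.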
D1 potentiator – enhances dopamine response at the human D1 receptor | P21728 | HEK293 TREx D1 cells, calcium flux, dopamine EC20 potentiation | potentiation, % at 10 µM | 360,000 compounds, 0.036% hits; in the data active = potentiation above about 30%
A number is an active result; n = inactive; u = inconclusive; x = no result given.

SMILES	D3 antag	D1 ag	DRD3 agonist	D1 antagonist	D1 potentiator
O=C(/C=C/c1cc2ccccc2o1)c1ccccc1O	n	n	n	n	n
COc1ccc(S(=O)(=O)Nc2ccc3c(c2)CCC3)cc1	n	n	n	n	n
O=C(CCNC(=O)c1ccco1)Nc1cccc(Br)c1	n	n	n	-30.3	n
O=C1CC[C@@H](C(=O)N[C@H]2C[C@@H]2c2ccccc2)N1	x	x	n	x	x
O=C(CSc1n[nH]c(=O)n1-c1cccnc1)Nc1ccccc1Cl	n	n	n	n	n
COc1ccc(-c2cc(=O)c3cc(OCC(=O)OC(C)C)ccc3o2)cc1	x	n	n	-60.3	n
O=C(c1ccc(NC(=S)NCc2ccc(Cl)cc2)cc1)N1CCCCC1	n	49	n	n	n
CCN(C[C@H]1N[C@@](C)(C(=O)OC)[C@H]2C(=O)N(Cc3ccccc3)C(=O)[C@@H]12)C(=O)C1CCCCC1	n	x	n	x	x
CCn1ccnc1CNC(=O)c1ccc2oc(CCCc3ccccc3)nc2c1	-51.4	n	n	n	n
Cc1noc(C)c1CSc1ccc(Br)cc1	n	n	n	-32.9	n
Cc1cc(S(=O)(=O)Nc2ccc3cn[nH]c3c2)c(C)cc1Cl	n	n	n	n	n
CCc1ccc(S(=O)(=O)NCc2ccc(C(=O)NCCN(Cc3ccccc3)C(C)C)cc2)cc1	-90.5	x	n	x	x
CC1CCCN(CCCNS(=O)(=O)c2cc(Br)cc3c2N(C(=O)C2CC2)CC3)C1 (stereo not given)	n	n	n	n	n
O=C(Nc1ccccc1)Nc1ncc(C(F)(F)F)cc1Cl	n	x	n	x	x
CCOc1ccc(-c2csc(NC(=O)CSC3=NC(=O)CN3C(C)=O)n2)c2ccccc12	n	n	n	n	n
CNC[C@H](CC1CCCCC1)NC[C@H](Cc1ccccc1)NCCC12CC3CC(CC(C3)C1)C2	n	32	n	n	n
COc1ccc(N(C)S(=O)(=O)c2cccc(C(=O)Nc3ccc4c(c3)OCCO4)c2)cc1	n	n	n	-35	n
COCC(C)NC(=O)CCc1nnc(C2(c3ccc(Cl)cc3)CCC2)o1 (stereo not given)	n	n	n	-51.4	n
C=CCc1cc(Cl)ccc1OCCNCCCOC	-59	n	n	n	n
OC1CCCN(CC(O)COC(c2ccccc2)c2ccccc2)C1 (stereo not given)	n	n	n	n	n
Cc1ccc(S(=O)(=O)NCC(=O)OCC(=O)N2CCN(C(=O)c3ccco3)CC2)cc1C	n	n	n	n	n
Cc1ccc(NC(=O)Cn2nc(C(F)(F)F)c3c2CCCC3)cc1C	x	n	n	n	n
CCOc1cc2[nH]c(=S)n(CCN3CCC(C)CC3)c(=O)c2cc1OCC	n	n	n	n	n
O=C(N/N=C\C=C\c1ccc2c(c1)OCO2)c1cccnc1	n	n	n	-39	n
COc1cccc(CN2CCN(C(c3ccccc3)c3ccccc3)CC2)c1O	n	n	n	n	n
SMILES	D3 antag	D1 ag	DRD3 agonist	D1 antagonist	D1 potentiator
CCCCCN(C(=O)COC(=O)c1ccc(C)cc1)c1c(N)n(CCCC)c(=O)[nH]c1=O	n	n	n	-35	n
CCOc1cc(N2CCOCC2)c(OCC)cc1NC(=O)c1cccc(N(C)C)c1	n	n	n	n	n
COC(=O)c1ccc2nc(-c3ccc(C#N)cc3)c(Cc3cccc(Cl)c3)n2c1	n	x	n	x	x
O=C(Cc1cccs1)Nc1ccc(F)c(S(=O)(=O)N2CCOCC2)c1	n	n	n	n	n
CCc1ccc(S(=O)(=O)/N=C2/C=C(Sc3ncn[nH]3)C(=O)c3ccccc32)cc1	-80	n	n	n	n
CCc1nc2c(OCc3ccc(C(F)(F)F)cc3)cccn2c1N(C)C(=O)c1ccc(C)cc1	-66	x	n	x	x
CCN(c1cccc(C(F)(F)F)c1)S(=O)(=O)c1ccc2c(c1)CCN2C(C)=O	-61.8	n	n	n	n
CO/N=C/C=C1/N(C)c2ccccc2C1(C)C	n	n	n	n	n
O=C(O)c1ccc(N/N=C/C=C/c2ccc([N+](=O)[O-])o2)cc1	-53.4	56.3	n	n	n
COc1ccc(Nc2oc(-c3ccc(COc4cccc(C)c4)o3)nc2C#N)cc1	x	n	n	n	n
CCCc1c(-c2cccc(Cl)c2)ncn1Cc1cccc(-c2ccccc2)c1	n	x	52	x	x
O/N=C/c1cn(-c2ccccc2)nc1-c1ccccc1	n	n	45	n	n
C=CCn1c(SCC(=O)Nc2ccc3c(c2)OCO3)nnc1-c1ccccc1	n	n	n	n	n
Cc1cccc(-n2c(=O)c3ccccc3n(Cc3ccccc3)c2=O)c1	x	n	n	n	n
CS(=O)(=O)N(CC(=O)N1CCc2ccccc2C1)c1cccc(F)c1	n	n	n	n	n
COc1ccccc1C(=O)NCCC(=O)NCc1cccs1	n	n	n	n	n
COc1ccc(N2CCN(C(=O)CSc3nnc(NC(=O)C4CCC4)s3)CC2)cc1	n	n	n	-32.0	n
Cc1ccc(C(=O)NC(=S)Nc2ccc(-c3ccc(CO)o3)cc2)cc1	n	n	60.7	n	n
Cc1ccc(N2C(=O)CSC2c2cccs2)cc1 (stereo not given)	-57	n	n	n	n
CCc1ccccc1NC(=S)NC1CC2CCC(C1)N2Cc1ccc(F)cc1 (stereo not given)	-89.8	n	n	n	n
C(=C\c1ccccc1)/CN1CCN(C(c2cccs2)c2nnnn2-c2ccc3c(c2)OCCO3)CC1 (stereo not given)	-79	x	n	x	x
CCCN1C(=O)NC2(O)C(=O)c3ccccc3C12O (stereo not given)	n	n	n	n	n
COc1ccc(OCC(=O)c2c(O)c3ccccc3oc2=O)cc1	-114	n	n	n	n
CCC(CC)NC(=O)Nc1ccc(F)c(Cl)c1	n	n	n	-46	n
COc1cccc(CCNC(=O)c2c(O)nc3ccccn3c2=O)c1	x	n	n	n	n
SMILES	D3 antag	D1 ag	DRD3 agonist	D1 antagonist	D1 potentiator
CCOc1ccc(S(=O)(=O)N(C(C)=O)c2ccc3oc(C)c(C(=O)OC)c3c2)cc1	x	n	n	n	n
COC(=O)N1C(=O)[C@](c2ccc(OC)cc2)(C(C)C)N1C(=O)OC	n	n	n	n	n
CC(C)Oc1ccc(CNC(=O)Cc2ccc(NC(=O)N3CCSc4ncccc43)cc2)cc1	x	n	n	n	n
Cc1ccccc1C(=O)N=c1ccn(-c2nc3ccccc3nc2NS(=O)(=O)c2ccccc2)cc1	n	38.8	n	n	n
O=C(Cn1cc(S(=O)(=O)N2CCN(c3ccccc3F)CC2)c2ccccc2c1=O)Nc1cccc(C(F)(F)F)c1	x	n	n	n	n
Cc1nc2nc(SCC(=O)C(C)(C)C)[nH]c2cc1Br	n	n	n	-47	n
CC(=O)c1ccc(NC(=O)c2ccc3c(c2)N(Cc2cccc(Cl)c2)C(=O)c2ccccc2S3(=O)=O)cc1	x	n	n	n	n
